# Test results reported in article PMC11006913.
# Numbering of substitutions follows the chain as printed.
# Tests used:
# Assay in all cases: PBM; 200 nM protein, PBS
# Settings in all cases: dsDNA, one strand shown
# [1] = molecular target: NKX2-5 (Homo sapiens, UniProt P52952 125-210, R139K)
# [2] = molecular target: HOXB4 (Homo sapiens, UniProt P17483 148-234)
# [3] = molecular target: T1, NKX2-4 (Homo sapiens, UniProt Q9H2Z4 175-261, P217L)
# T1 sequence: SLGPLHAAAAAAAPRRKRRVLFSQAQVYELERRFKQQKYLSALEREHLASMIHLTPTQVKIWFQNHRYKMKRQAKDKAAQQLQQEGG
# [4] = molecular target: T2, NKX2-4 (Homo sapiens, UniProt Q9H2Z4 175-261, T231S)
# T2 sequence: T1 sequence with L43P, T57S
# [5] = molecular target: T3, NKX2-4 (Homo sapiens, UniProt Q9H2Z4 175-261)
# T3 sequence: T1 sequence with L43P
# [6] = molecular target: HOXB4 (Homo sapiens, UniProt P17483 148-234, V174I)
# [7] = molecular target: T4, NKX2-6 (Homo sapiens, UniProt A6NCS4 118-204, R150C)
# T4 sequence: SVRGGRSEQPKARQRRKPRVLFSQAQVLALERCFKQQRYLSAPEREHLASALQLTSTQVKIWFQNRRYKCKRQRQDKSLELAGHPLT
# [8] = molecular target: T5, NKX2-6 (Homo sapiens, UniProt A6NCS4 118-204)
# T5 sequence: T4 sequence with C33R
# [9] = molecular target: T6, NKX2-4 (Homo sapiens, UniProt Q9H2Z4 175-261, R246Q)
# T6 sequence: T1 sequence with L43P, R72Q
# [10] = molecular target: T7, NKX2-6 (Homo sapiens, UniProt A6NCS4 118-204, F151L)
# T7 sequence: T4 sequence with C33R, F34L
# [11] = molecular target: NKX2-5 (Homo sapiens, UniProt P52952 125-210)
# [12] = molecular target: NKX3-2 (Homo sapiens, UniProt P78367 192-278, P234S)
# [13] = molecular target: HOXB6 (Homo sapiens, UniProt P17509 132-218, K202E)
# [14] = molecular target: HOXA2 (Homo sapiens, UniProt O43364 129-215, R185T)
# [15] = molecular target: HOXA2 (Homo sapiens, UniProt O43364 129-215, R185K)
# [16] = molecular target: HOXA2 (Homo sapiens, UniProt O43364 129-215, Y150S)
# [17] = molecular target: HOXA2 (Homo sapiens, UniProt O43364 129-215)
# [18] = molecular target: HOXB6 (Homo sapiens, UniProt P17509 132-218)
# [19] = molecular target: NKX3-2 (Homo sapiens, UniProt P78367 192-278)
# Sequence of NKX3-2 (Homo sapiens, UniProt P78367 192-278) (P78367 192-278): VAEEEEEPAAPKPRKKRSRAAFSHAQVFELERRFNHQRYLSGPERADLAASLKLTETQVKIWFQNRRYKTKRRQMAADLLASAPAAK
# Sequence of NKX2-5 (Homo sapiens, UniProt P52952 125-210) (P52952 125-210): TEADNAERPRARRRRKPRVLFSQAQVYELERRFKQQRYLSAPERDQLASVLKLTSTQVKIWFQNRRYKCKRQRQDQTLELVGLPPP
# Sequence of NKX2-5 (Homo sapiens, UniProt P52952 125-210, R139K) (P52952 125-210 R139K): as the sequence (P52952 125-210) above, with R15K counted along it
# Sequence of HOXB4 (Homo sapiens, UniProt P17483 148-234, V174I) (P17483 148-234 V174I): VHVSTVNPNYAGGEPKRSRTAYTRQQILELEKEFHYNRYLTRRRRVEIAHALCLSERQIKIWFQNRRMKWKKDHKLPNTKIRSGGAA
# Sequence of HOXB4 (Homo sapiens, UniProt P17483 148-234) (P17483 148-234): as the sequence (P17483 148-234 V174I) above, with I27V counted along it
# Sequence of NKX3-2 (Homo sapiens, UniProt P78367 192-278, P234S) (P78367 192-278 P234S): as the sequence (P78367 192-278) above, with P43S counted along it
# Sequence of HOXB6 (Homo sapiens, UniProt P17509 132-218) (P17509 132-218): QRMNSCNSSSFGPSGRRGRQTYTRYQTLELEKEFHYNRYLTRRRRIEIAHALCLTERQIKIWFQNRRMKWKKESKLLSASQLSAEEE
# Sequence of HOXA2 (Homo sapiens, UniProt O43364 129-215) (O43364 129-215): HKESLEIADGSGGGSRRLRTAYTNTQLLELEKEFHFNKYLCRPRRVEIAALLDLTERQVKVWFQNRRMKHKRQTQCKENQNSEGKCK
# Sequence of HOXB6 (Homo sapiens, UniProt P17509 132-218, K202E) (P17509 132-218 K202E): as the sequence (P17509 132-218) above, with K71E counted along it
# Sequence of HOXA2 (Homo sapiens, UniProt O43364 129-215, R185T) (O43364 129-215 R185T): as the sequence (O43364 129-215) above, with R57T counted along it
# Sequence of HOXA2 (Homo sapiens, UniProt O43364 129-215, Y150S) (O43364 129-215 Y150S): as the sequence (O43364 129-215) above, with Y22S counted along it
# Sequence of HOXA2 (Homo sapiens, UniProt O43364 129-215, R185K) (O43364 129-215 R185K): as the sequence (O43364 129-215) above, with R57K counted along it
sequence,measurement,setting,value
ATCAAGTG,binding signal,[1],"12.8 upbm affinity estimate (log intensity, higher = more binding, comparable within an allelic series)"
same,binding signal,[2],"10.2 upbm affinity estimate (log intensity, higher = more binding, comparable within an allelic series)"
same,binding signal,[3],"12.6 upbm affinity estimate (log intensity, higher = more binding, comparable within an allelic series)"
same,binding signal,[4],"13 upbm affinity estimate (log intensity, higher = more binding, comparable within an allelic series)"
same,binding signal,[5],"12.4 upbm affinity estimate (log intensity, higher = more binding, comparable within an allelic series)"
same,binding signal,[6],"10.4 upbm affinity estimate (log intensity, higher = more binding, comparable within an allelic series)"
same,binding signal,[7],"12 upbm affinity estimate (log intensity, higher = more binding, comparable within an allelic series)"
same,binding signal,[8],"13.7 upbm affinity estimate (log intensity, higher = more binding, comparable within an allelic series)"
same,binding signal,[9],"13.1 upbm affinity estimate (log intensity, higher = more binding, comparable within an allelic series)"
same,binding signal,[10],"10.7 upbm affinity estimate (log intensity, higher = more binding, comparable within an allelic series)"
same,binding signal,[11],"12.6 upbm affinity estimate (log intensity, higher = more binding, comparable within an allelic series)"
ACACTTAT,binding signal,[1],"12.7 upbm affinity estimate (log intensity, higher = more binding, comparable within an allelic series)"
same,binding signal,[3],"12.6 upbm affinity estimate (log intensity, higher = more binding, comparable within an allelic series)"
same,binding signal,[4],"12.9 upbm affinity estimate (log intensity, higher = more binding, comparable within an allelic series)"
same,binding signal,[5],"12.4 upbm affinity estimate (log intensity, higher = more binding, comparable within an allelic series)"
same,binding signal,[7],"11.9 upbm affinity estimate (log intensity, higher = more binding, comparable within an allelic series)"
same,binding signal,[8],"13.6 upbm affinity estimate (log intensity, higher = more binding, comparable within an allelic series)"
same,binding signal,[9],"13.1 upbm affinity estimate (log intensity, higher = more binding, comparable within an allelic series)"
same,binding signal,[10],"11.1 upbm affinity estimate (log intensity, higher = more binding, comparable within an allelic series)"
same,binding signal,[12],"12.5 upbm affinity estimate (log intensity, higher = more binding, comparable within an allelic series)"
same,binding signal,[11],"12.6 upbm affinity estimate (log intensity, higher = more binding, comparable within an allelic series)"
CCGGCGCG,binding signal,[1],"8.28 upbm affinity estimate (log intensity, higher = more binding, comparable within an allelic series)"
same,binding signal,[11],"8.51 upbm affinity estimate (log intensity, higher = more binding, comparable within an allelic series)"
CCCGGCGG,binding signal,[1],"8.56 upbm affinity estimate (log intensity, higher = more binding, comparable within an allelic series)"
same,binding signal,[2],"7.64 upbm affinity estimate (log intensity, higher = more binding, comparable within an allelic series)"
same,binding signal,[6],"7.61 upbm affinity estimate (log intensity, higher = more binding, comparable within an allelic series)"
same,binding signal,[11],"8.58 upbm affinity estimate (log intensity, higher = more binding, comparable within an allelic series)"
CTTAAGTA,binding signal,[1],"12.9 upbm affinity estimate (log intensity, higher = more binding, comparable within an allelic series)"
same,binding signal,[3],"12.6 upbm affinity estimate (log intensity, higher = more binding, comparable within an allelic series)"
same,binding signal,[4],"12.9 upbm affinity estimate (log intensity, higher = more binding, comparable within an allelic series)"
same,binding signal,[5],"12.5 upbm affinity estimate (log intensity, higher = more binding, comparable within an allelic series)"
same,binding signal,[7],"11.7 upbm affinity estimate (log intensity, higher = more binding, comparable within an allelic series)"
same,binding signal,[8],"13.7 upbm affinity estimate (log intensity, higher = more binding, comparable within an allelic series)"
same,binding signal,[9],"13.1 upbm affinity estimate (log intensity, higher = more binding, comparable within an allelic series)"
same,binding signal,[10],"10.9 upbm affinity estimate (log intensity, higher = more binding, comparable within an allelic series)"
same,binding signal,[11],"12.8 upbm affinity estimate (log intensity, higher = more binding, comparable within an allelic series)"
GCACTTAA,binding signal,[1],"13.1 upbm affinity estimate (log intensity, higher = more binding, comparable within an allelic series)"
same,binding signal,[3],"12.6 upbm affinity estimate (log intensity, higher = more binding, comparable within an allelic series)"
same,binding signal,[4],"13 upbm affinity estimate (log intensity, higher = more binding, comparable within an allelic series)"
same,binding signal,[5],"12.5 upbm affinity estimate (log intensity, higher = more binding, comparable within an allelic series)"
same,binding signal,[13],"9.75 upbm affinity estimate (log intensity, higher = more binding, comparable within an allelic series)"
same,binding signal,[14],"10.2 upbm affinity estimate (log intensity, higher = more binding, comparable within an allelic series)"
same,binding signal,[7],"12 upbm affinity estimate (log intensity, higher = more binding, comparable within an allelic series)"
same,binding signal,[8],"13.8 upbm affinity estimate (log intensity, higher = more binding, comparable within an allelic series)"
same,binding signal,[15],"12.3 upbm affinity estimate (log intensity, higher = more binding, comparable within an allelic series)"
same,binding signal,[9],"13.2 upbm affinity estimate (log intensity, higher = more binding, comparable within an allelic series)"
same,binding signal,[10],"11.6 upbm affinity estimate (log intensity, higher = more binding, comparable within an allelic series)"
same,binding signal,[16],"10.8 upbm affinity estimate (log intensity, higher = more binding, comparable within an allelic series)"
same,binding signal,[12],"12.9 upbm affinity estimate (log intensity, higher = more binding, comparable within an allelic series)"
same,binding signal,[17],"10.4 upbm affinity estimate (log intensity, higher = more binding, comparable within an allelic series)"
same,binding signal,[11],"13 upbm affinity estimate (log intensity, higher = more binding, comparable within an allelic series)"
same,binding signal,[18],"10.9 upbm affinity estimate (log intensity, higher = more binding, comparable within an allelic series)"
same,binding signal,[19],"13.1 upbm affinity estimate (log intensity, higher = more binding, comparable within an allelic series)"
